The subject of experiment [1] is Plasmodium falciparum Sir2 (PF13_0152, Sir2A). The experiment can be described thus: Plasmodium falciparum Sir2A binding compounds – biochemical, small-molecule microarray, 635 nm fluorescence, primary screen (AID 1098).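 Note: score merges spot fluorescence intensity with its signal-to-noise ratio.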 The following applies: fluorescence 635 nm, higher = more signal.
A short description of experiment [2]: probe aDKK1 binding to arrayed compounds – biochemical, biotinylated probe, 635/667 nm fluorescence, primary screen (AID 1099).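 Note: score merges 667nm spot fluorescence with signal to noise across triplicate slides.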 The following applies: small-molecule microarray, higher = more signal.
Experiment [3] in a line: probe aCHRDL2 binding to arrayed compounds – biochemical, biotinylated probe, 635/667 nm fluorescence, primary screen (AID 1100). The following applies: small-molecule microarray, higher = more signal.
The nature of experiment [4]: change in splice reporter luminescence, either direction, cell-based, HEK293, spliceosome inhibition project, primary screen (AID 1101).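 Note: HEK293 cells carrying a splicing-competent luciferase reporter gene; test concentration not given here.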 The following applies: HEK293 splicing luciferase reporter, 24 h, higher = more signal, called active from +8 up or from −8 down.
Experiment [5] deals with Fibroblast growth factor 10 (Homo sapiens) (UniProt O15520). The experiment can be described thus: compounds binding fibroblast growth factor 10 – biochemical, small-molecule microarray, 635 nm fluorescence, primary screen (AID 1102). As to conditions: FGF10 binding, fluorescence 635 nm, higher = more signal.
Chain of Fibroblast growth factor 10 (Homo sapiens) (O15520 whole entry, looked up): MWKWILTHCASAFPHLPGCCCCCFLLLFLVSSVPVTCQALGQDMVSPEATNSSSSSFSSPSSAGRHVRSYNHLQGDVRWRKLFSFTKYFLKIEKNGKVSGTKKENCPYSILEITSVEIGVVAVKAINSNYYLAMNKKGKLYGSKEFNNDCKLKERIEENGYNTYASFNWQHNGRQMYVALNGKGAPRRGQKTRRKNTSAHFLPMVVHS
Experiment [6] has as its system glycogen synthase kinase-3 (GSK3A per assay name; protocol says GSK3B). The experiment can be described thus: compounds binding glycogen synthase kinase-3 – biochemical, small-molecule microarray, 635 nm fluorescence, GSK3A, primary screen (AID 1103). Note: the record names both GSK3A and GSK3B. As to conditions: fluorescence 635 nm, higher = more signal.
The target in experiment [7] is Epidermal growth factor receptor (Homo sapiens) (UniProt P00533). As to the kind of experiment: compounds binding epidermal growth factor receptor – biochemical, small-molecule microarray, 635 nm fluorescence, primary screen (AID 1104).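 Note: score merges 667 nm emission intensity with spot signal to noise over triplicate slides.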 As to conditions: EGFR binding, higher = more signal.
Chain of Epidermal growth factor receptor (Homo sapiens) (P00533 whole entry, looked up): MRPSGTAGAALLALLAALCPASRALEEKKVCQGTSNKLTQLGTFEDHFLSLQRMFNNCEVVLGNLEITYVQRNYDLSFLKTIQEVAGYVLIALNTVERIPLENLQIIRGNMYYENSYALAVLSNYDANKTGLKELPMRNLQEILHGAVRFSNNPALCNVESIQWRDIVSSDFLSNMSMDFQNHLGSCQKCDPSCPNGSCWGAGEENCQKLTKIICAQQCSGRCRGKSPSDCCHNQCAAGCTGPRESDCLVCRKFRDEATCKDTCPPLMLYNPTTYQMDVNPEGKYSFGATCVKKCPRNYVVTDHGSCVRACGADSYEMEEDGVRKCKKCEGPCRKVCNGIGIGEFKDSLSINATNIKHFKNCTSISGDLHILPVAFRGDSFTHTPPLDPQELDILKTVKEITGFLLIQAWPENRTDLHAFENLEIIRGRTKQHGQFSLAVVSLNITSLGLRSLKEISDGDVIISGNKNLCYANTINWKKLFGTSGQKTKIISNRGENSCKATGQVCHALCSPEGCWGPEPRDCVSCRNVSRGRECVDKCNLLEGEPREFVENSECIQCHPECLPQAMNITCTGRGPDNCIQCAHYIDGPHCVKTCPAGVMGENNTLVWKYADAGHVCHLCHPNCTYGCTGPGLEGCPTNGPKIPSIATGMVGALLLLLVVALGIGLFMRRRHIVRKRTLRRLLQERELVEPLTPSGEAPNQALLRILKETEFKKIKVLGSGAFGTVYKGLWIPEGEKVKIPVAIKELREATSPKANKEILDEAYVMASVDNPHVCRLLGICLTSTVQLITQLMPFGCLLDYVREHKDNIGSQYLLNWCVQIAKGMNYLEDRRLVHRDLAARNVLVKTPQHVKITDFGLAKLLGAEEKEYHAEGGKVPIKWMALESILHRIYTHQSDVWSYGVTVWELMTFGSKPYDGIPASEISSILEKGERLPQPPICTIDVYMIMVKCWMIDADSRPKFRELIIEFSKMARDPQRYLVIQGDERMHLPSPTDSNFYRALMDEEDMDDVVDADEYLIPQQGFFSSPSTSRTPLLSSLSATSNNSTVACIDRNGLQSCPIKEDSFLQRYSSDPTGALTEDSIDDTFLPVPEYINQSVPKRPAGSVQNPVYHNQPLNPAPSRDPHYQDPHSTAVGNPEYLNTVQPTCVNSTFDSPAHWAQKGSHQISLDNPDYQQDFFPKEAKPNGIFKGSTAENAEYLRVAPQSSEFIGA
Experiment [8] deals with Follistatin-related protein 3 (Homo sapiens) (UniProt O95633). As to the kind of experiment: compounds binding follistatin-related protein 3 – biochemical, small-molecule microarray, 635 nm fluorescence, primary screen (AID 1105).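 Note: score merges emission near 667 nm and signal to noise per printed spot across three slides.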 As to conditions: FSTL3 binding, higher = more signal.
Chain of Follistatin-related protein 3 (Homo sapiens) (O95633 whole entry, looked up): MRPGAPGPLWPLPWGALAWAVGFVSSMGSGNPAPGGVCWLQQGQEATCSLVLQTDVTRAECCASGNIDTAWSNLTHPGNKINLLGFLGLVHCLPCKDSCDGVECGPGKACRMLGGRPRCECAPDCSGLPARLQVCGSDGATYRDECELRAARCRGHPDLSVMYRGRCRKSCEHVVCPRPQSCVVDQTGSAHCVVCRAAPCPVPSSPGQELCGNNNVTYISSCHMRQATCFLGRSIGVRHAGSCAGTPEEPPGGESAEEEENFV
The target in experiment [9] is Dickkopf-related protein 1 (Homo sapiens) (UniProt O94907). The experiment can be described thus: small molecules binding DKK1 protein – biochemical, small-molecule microarray, 635 nm fluorescence scan, primary screen (AID 1106).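 Note: score merges emission near 667 nm with signal to noise over three replicate slides.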 As to conditions: higher = more signal.
Chain of Dickkopf-related protein 1 (Homo sapiens) (O94907 whole entry, looked up): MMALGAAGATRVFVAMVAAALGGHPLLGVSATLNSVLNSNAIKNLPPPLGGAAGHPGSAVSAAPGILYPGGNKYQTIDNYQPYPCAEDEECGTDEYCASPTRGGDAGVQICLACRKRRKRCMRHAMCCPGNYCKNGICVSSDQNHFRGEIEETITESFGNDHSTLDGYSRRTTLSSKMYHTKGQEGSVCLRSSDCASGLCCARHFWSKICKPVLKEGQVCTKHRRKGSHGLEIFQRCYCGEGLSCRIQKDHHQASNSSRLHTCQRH
In experiment [10] the test system is Inhibin beta A chain (activin A). The experiment can be described thus: small molecules binding activin A – biochemical, small-molecule microarray, 635 nm fluorescence scan, primary screen (AID 1107).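 Note: mouse activin A protein probed at 4.33 µg/mL on printed slides; score merges bound-protein fluorescence near 667 nm with spot signal-to-noise.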 As to conditions: INHBA, higher = more signal.
Experiment [11] deals with Human papillomavirus type 1a protein E7 (residues 44-93). The experiment can be described thus: small molecules binding HPV E7 44-93 – biochemical, small-molecule microarray, residues 44-93, 635 nm fluorescence, primary screen (AID 1108).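 Note: E7 fragment applied at 1 µg/mL in TBST for 1 h at 4 C; score combines spot fluorescence with its signal to noise ratio.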 The following applies: fluorescence 635 nm, higher = more signal.
Experiment [12] can be described thus: hepatitis C replication reporter changes, two-sided – Huh7 cells, luciferase reporter, HCV replication inhibitor project, primary screen (AID 1109).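 Note: huh7 hepatoma cells harbouring a luciferase neomycin HCV replicon reporter; luciferase luminescence as measure of HCV replicon replication; test concentration not given here.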 The following applies: Huh7 HCV replicon luciferase reporter, 48 h; higher = more signal.
Experiment [13] addresses Left-right determination factor 2 (Homo sapiens) (UniProt O00292). As to the kind of experiment: small molecules binding LEFTY2 protein – biochemical, small-molecule microarray, 635 nm fluorescence scan, primary screen (AID 1110). As to conditions: higher = more signal.
The target of experiment [14] is Calmodulin-1 (Homo sapiens) (UniProt P0DP23). As to the kind of experiment: small molecules binding calmodulin-1 with EGTA – biochemical, small-molecule microarray, Cy5-labelled CALM1, profiling panel (AID 1111).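 Note: labelled calmodulin applied in Tris saline Tween buffer holding calcium plus EGTA and DTT.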 The following applies: Cy5-CALM1 binding fluorescence, higher = more signal.
Experiment [15] has the same target. The experiment can be described thus: small molecules binding Ca-loaded calmodulin-1 – biochemical, small-molecule microarray, Cy5-labelled CALM1, plus calcium, artefact control for SMM control-protein annotation, profiling panel (AID 1112).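 Note: score merges spot fluorescence with signal to noise from triplicate slides.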 The following applies: Cy5-CALM1 binding fluorescence, higher = more signal.
Experiment [16] in a line: probe aWnt5a binding to arrayed compounds – biochemical, biotinylated probe, 635/667 nm fluorescence, primary screen (AID 1113).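 Note: score merges 667 nm fluorescence intensity with signal-to-noise per printed feature.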 As to conditions: small-molecule microarray, higher = more signal.
A short description of experiment [17]: probe aShh binding to arrayed compounds – biochemical, biotinylated probe, 635/667 nm fluorescence, primary screen (AID 1114).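 Note: probe is biotin-labelled aShh protein from a stem cell growth factor screen; measures binding of labelled protein to compounds printed on the slide; score merges feature fluorescence at 667 nm with signal-to-noise.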 The following applies: small-molecule microarray, higher = more signal.
Experiment [18] is described as follows: probe aNog binding to arrayed compounds – biochemical, biotinylated probe, 635/667 nm fluorescence, primary screen (AID 1115).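 Note: probe is biotinylated aNog protein used at 0.15 µg/mL for 1 h at 4 C; z-score combines 667 nm fluorescence of each spot with its signal to noise.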 As to conditions: small-molecule microarray, higher = more signal.
Experiment [19] deals with Torsin-1A-interacting protein 1 (Homo sapiens) (UniProt Q5JTV8). The experiment can be described thus: compound microarray binding of lysate hLAP1 – cell lysate, small-molecule microarray, COS7 lysate, 635/667 nm fluorescence, primary screen (AID 1116). The following applies: 635 nm fluorescence, higher = more signal.
Chain of Torsin-1A-interacting protein 1 (Homo sapiens) (Q5JTV8 whole entry, looked up): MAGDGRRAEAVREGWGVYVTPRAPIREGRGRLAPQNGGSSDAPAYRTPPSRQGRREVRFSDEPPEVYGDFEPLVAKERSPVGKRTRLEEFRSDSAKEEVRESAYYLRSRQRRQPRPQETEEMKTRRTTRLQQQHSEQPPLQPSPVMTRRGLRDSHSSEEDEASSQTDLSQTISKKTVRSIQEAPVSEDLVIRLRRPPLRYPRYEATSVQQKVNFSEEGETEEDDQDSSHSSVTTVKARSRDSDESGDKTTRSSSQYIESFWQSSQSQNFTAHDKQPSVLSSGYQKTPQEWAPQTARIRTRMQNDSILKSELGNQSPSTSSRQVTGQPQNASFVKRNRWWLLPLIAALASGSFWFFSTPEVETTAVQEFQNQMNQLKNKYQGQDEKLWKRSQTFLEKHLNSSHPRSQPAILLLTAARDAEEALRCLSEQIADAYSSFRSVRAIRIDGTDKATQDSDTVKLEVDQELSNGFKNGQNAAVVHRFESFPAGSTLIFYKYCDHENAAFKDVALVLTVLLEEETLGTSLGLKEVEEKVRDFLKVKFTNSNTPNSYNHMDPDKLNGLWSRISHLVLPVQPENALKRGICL
Experiment [20] has as its target Alpha-bungarotoxin (Bungarus multicinctus) (UniProt P60615). As to the kind of experiment: compounds binding labelled alpha-BTX control protein – biochemical, small-molecule microarray, Alexa647 label, 635/667 nm fluorescence, artefact control for SMM control protein annotation, profiling panel (AID 1117). The following applies: alpha-BTX-A647 binding fluorescence, higher = more signal.

Structures are written as SMILES. The source made the active and inactive calls.

This passage reports composite z-score and z-score results from PubChem BioAssay.

Chain of Alpha-bungarotoxin (Bungarus multicinctus) (P60615 whole entry, looked up): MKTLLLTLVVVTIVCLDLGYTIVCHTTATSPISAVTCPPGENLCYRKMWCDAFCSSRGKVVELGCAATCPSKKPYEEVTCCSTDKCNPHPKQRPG
Chain of Left-right determination factor 2 (Homo sapiens) (O00292 whole entry, looked up): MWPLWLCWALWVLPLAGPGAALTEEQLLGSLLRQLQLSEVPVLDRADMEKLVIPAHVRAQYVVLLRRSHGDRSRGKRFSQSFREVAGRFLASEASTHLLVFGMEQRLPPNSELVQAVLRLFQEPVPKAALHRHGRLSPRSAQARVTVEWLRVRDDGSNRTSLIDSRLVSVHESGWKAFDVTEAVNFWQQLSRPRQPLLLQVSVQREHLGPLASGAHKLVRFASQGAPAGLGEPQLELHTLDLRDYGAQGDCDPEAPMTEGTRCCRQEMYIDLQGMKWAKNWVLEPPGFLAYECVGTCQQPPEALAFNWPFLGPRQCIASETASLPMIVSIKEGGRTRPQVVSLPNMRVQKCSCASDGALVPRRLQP

On to `NC(=O)N1C(=O)C2C(C1=O)C1C=C(CCCO)C2C(C2CC2)N1Cc1cccc(OC(F)(F)F)c1` (stereo not given), for which the composite z-score in [1] is 1.59; in experiment [2], -0.306; in experiment [3], -0.345; in experiment [5], 0.075; in experiment [6], -0.186; in [7], -0.595. Moreover, the composite z-score in [8] was -0.494; in experiment [9] it was -0.0361; in experiment [10] it was 0.561; in [11], 0.504; in experiment [13], -0.219; in [14] it was -0.143. Also, the composite z-score was 0.2 in [15]; -0.173 in experiment [16]; -0.138 in experiment [17]; 0.56 in [18]; 0.691 in experiment [19]; -0.187 in experiment [20]. Moreover, the z-score in experiment [4] was 0.0948 (inactive); in experiment [12] it was -1.4.

In the case of `COC(=O)[C@@]1(Cc2ccc(F)cc2)[C@H]2c3cc(C(=O)N(C)C)n(Cc4ccc(O)c(OC)c4)c3C[C@H]2CN1C(=O)c1ccccc1`, the composite z-score in [1] was determined as 0.472; in experiment [2], 0.0331; in experiment [3], 0.128; in experiment [5] it was 0.448; in experiment [6], 0.538; in experiment [7], 0.269. Moreover, the composite z-score was 0.0792 in experiment [8]; 0.134 in experiment [9]; 0.937 in [10]; 0.347 in experiment [11]; -0.0182 in [13]; 1.17 in experiment [14]. In addition, the composite z-score in experiment [15] was -0.0337; in [16] it was 0.0776; in experiment [17], 0.207; in [18], -0.186; in [19] it was -0.105; in experiment [20], 0.412. In addition, the z-score is -4.34 (inactive) in experiment [4] and -1.05 in experiment [12].

In the case of `COCCOC(=O)N1C(=O)[C@@]2(c3cc(C#Cc4ccc(OC)cc4)ccc31)[C@H](C(=O)NC[C@H](O)c1ccccc1)[C@H]1C(=O)O[C@H](c3ccccc3)[C@H](c3ccccc3)N1[C@@H]2c1ccc(OCCO)cc1`, the composite z-score is 1.02 in experiment [1]; -0.0284 in experiment [2]; 0.236 in experiment [3]; 1.36 in experiment [5]; 1.3 in experiment [6]; 0.384 in experiment [7]. Further, the composite z-score in experiment [8] came to 0.863; in [9] it was 0.324; in experiment [10], 0.269; in experiment [11], 1.42; in [13] it was 0.46; in [14] it was 1.16. The composite z-score in experiment [15] is -0.0063; in [16], 0.0031; in [17], 0.0469; in experiment [18], 0.371; in experiment [19], 1.14; in experiment [20], 1.53. Further, the values for the z-score in [4] and in [12] were -1.31 (inactive) and -1.52, respectively.

With `COCCCNC(=O)[C@@]1(Sc2ccc(C)cc2)CC(=O)N(C(C)C)[C@@H]1c1ccc(CO)cc1I`, the composite z-score in experiment [1] is 1.03; in experiment [2], -0.0358; in experiment [3] it was 0.836; in [5], -0.0668; in [6], -0.0859; in experiment [7] it was -0.839. Moreover, the composite z-score in experiment [8] is -0.665; in experiment [9], -1.12; in experiment [10] it was 0.978; in experiment [11], 1.27; in experiment [13], -0.327; in experiment [14], -0.0081. In addition, the composite z-score was -0.0868 in [15]; -0.096 in [16]; -0.291 in experiment [17]; -0.289 in experiment [18]; 0.722 in experiment [19]; 0.487 in experiment [20]. For the same molecule, the values for the z-score in [4] and in [12] were -2.25 (inactive) and -3.44, respectively.

Take `CCOC(=O)C[C@H]1[C@H](OC(=O)c2ccccc2-c2ccccc2)[C@@H](NC(=O)c2ccc3ccccc3n2)c2cc(OCCCO)ccc2N1C(=O)c1ccccc1`: the composite z-score in experiment [1] was 0.459; in [2], -0.269; in [3], -0.46; in [5], 0.526; in experiment [6] it was 0.45; in [7], 0.575. Also, the composite z-score was 0.581 in experiment [8]; 0.499 in experiment [9]; 0.0428 in experiment [10]; 1.29 in [11]; 0.487 in experiment [13]; -0.0187 in [14]. Moreover, the composite z-score in experiment [15] is -0.457; in experiment [16] it was -0.0519; in experiment [17] it was -0.248; in [18], -0.347; in [19], 0.291; in experiment [20], 0.414. Also, the values for the z-score in [4] and in experiment [12] were -0.407 (inactive) and -1.7, respectively.

As to `COCC1C2CC[C@H]3C(OCc4ccc(OC)cc4)OC[C@]4(C)[C@H]3C2=C(CN4C(=O)OC(C)(C)C)[C@H](C)C1COC` (stereo not given in full), the composite z-score worked out at 0.852 in experiment [1]; 0.319 in [2]; 0.482 in experiment [3]; 1.11 in experiment [5]; 1.32 in experiment [6]; 0.418 in [7]. Besides, the composite z-score was determined as 1.16 in [8]; 0.207 in experiment [9]; 0.752 in experiment [10]; 1.4 in experiment [11]; 0.366 in experiment [13]; 2.47 in experiment [14]. In addition, the composite z-score in experiment [15] is 0.671; in experiment [16], -0.0134; in experiment [17], 0.0898; in experiment [18], -0.373; in experiment [19], 0.782; in [20] it was 1.14. Further, the z-score in experiment [4] is -1.98 (inactive); in experiment [12], -0.733.

Regarding `CCOC(=O)C[C@H]1[C@H](OC(=O)c2cc3ccccc3oc2=O)[C@@H](NC(=O)c2ccc3ccccc3c2)c2cc(OCCCO)ccc2N1C(=O)Cc1ccc(OC)cc1`, the composite z-score was 0.571 in experiment [1]; -0.0385 in experiment [2]; -0.0886 in experiment [3]; 0.576 in experiment [5]; 0.162 in [6]; 0.34 in [7]. In addition, the composite z-score in experiment [8] was 1.18; in experiment [9] it was 0.427; in experiment [10], 0.237; in experiment [11], 1.16; in experiment [13], 0.763; in [14], 0.31. Further, the composite z-score in experiment [15] was -0.239; in experiment [16] it was -0.0648; in experiment [17], 0.0588; in experiment [18] it was -0.0047; in experiment [19], 0.546; in [20] it was 0.259. The figures for the z-score in [4] and in experiment [12] were -0.239 (inactive) and -1.6, respectively.

Take `C=CCC(OC(C)=O)[C@@H]1[C@@H](N(Cc2cccc3ccccc23)C(=O)c2ccc(-c3ccccc3)cc2)c2cc(OCCCO)ccc2N1C(=O)c1ccc(-c2ccccc2)cc1` (stereo not given in full): the composite z-score is 0.122 in experiment [1]; 0.508 in experiment [2]; 0.75 in experiment [3]; -0.221 in experiment [5]; -0.0259 in [6]; -0.151 in [7]. Also, the composite z-score in [8] is 0.143; in experiment [9] it was -0.242; in experiment [10], 0.967; in experiment [11], 0.635; in experiment [13] it was 0.385; in experiment [14], 0.603. Also, the composite z-score in experiment [15] is 1.16; in experiment [16] it was -0.0819; in experiment [17], 0.0899; in [18], 0.355; in [19] it was 0.35; in [20], 0.439. The z-score is -0.698 (inactive) in experiment [4] and -0.681 in experiment [12].
